Records with an inconclusive call do not appear. A number with no mark means an inactive call. Activity calls are given as the source filed them. Calls follow the shape of the dose curve; as a rule, active = well fitted cell-killing curve with a large enough effect in the repeat runs; inconclusive = weak or mixed curves, or effect the other way; inactive = flat fitted curve, though single readings scatter.
assay: cAMP Responsive Elements (CRE) small molecule antagonists, cell-based qHTS assay: qHTS cell viability counter screen (AID 2060913); conditions: CRE-bla HEK293T viability, CellTiter-Glo luminescence, 5 h; series mostly up to 92.4 µM; viability change, negative = cytotoxic: at the top concentration; also: nearly all actives have a fitted effect of over 40% in size
How it was run: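 Cytotoxicity read in the same wells as the CRE-bla HEK293T antagonist assay: after 3 h compound with 0.25 uM NKH477 final and 2 h beta-lactamase substrate, CellTiter-Glo luminescence measured.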
% is scaled to controls: 0 for no effect and ±100 for the full control effect; potency is read from the fitted curve at half-maximal effect.

Row | SMILES | viability change, negative = cytotoxic | Potency
1 | NS(=O)(=O)c1ccc(NC(=O)CCC(=O)O)cc1 | -2.03% [at 42.5 µM] | 
2 | CCC(C)(O)CCC=C(C)C (stereo not given) | -1.85% | 
3 | CN(C/C=C/c1ccccc1)Cc1cccc2ccccc12 |  | 29.8 µM (active)
4 | O=C(Nc1ccc([N+](=O)[O-])cc1Cl)c1cc(Cl)ccc1O | -20.4% | 
5 | O=C(Nc1ccccc1)OCC(CN1CCCCC1)OC(=O)Nc1ccccc1 (stereo not given) | -0.391% [at 42.5 µM] | 
6 | O=C1OC(=O)c2c(Cl)c(Cl)c(Cl)c(Cl)c21 |  | inactive
7 | O=S(=O)(O)c1ccc(Nc2nc(Nc3ccc(/C=C/c4ccc(Nc5nc(Nc6ccc(S(=O)(=O)O)cc6)nc(N(CCO)CCO)n5)cc4S(=O)(=O)O)c(S(=O)(=O)O)c3)nc(N(CCO)CCO)n2)cc1 | 9.3% [at 42.5 µM] | 
8 | Cc1ccc(S(=O)(=O)NC(=O)NC2CCCCCCC2)cc1 | 1.89% [at 42.5 µM] | 
9 | CC(C)(C)NC(=O)[C@@H]1C[C@@H]2CCCC[C@@H]2CN1C[C@@H](O)[C@H](Cc1ccccc1)NC(=O)[C@H](CC(N)=O)NC(=O)c1ccc2ccccc2n1 |  | 61.9 µM (active)
10 | N#CCC(=O)O |  | inactive
11 | Cc1nc2n(c(=O)c1CCN1CCC(c3noc4cc(F)ccc34)CC1)CCC[C@H]2O | 2.27% [at 18.9 µM] | 
12 | Clc1cccc(-c2cc(Cl)cc(Cl)c2)c1 | 0.118% | 
13 | CCN(CC)C(=O)N(CC)CC | 0.0634% | 
14 | Oc1ccc(C2(c3ccc(O)c(C4CCCCC4)c3)CCCCC2)cc1C1CCCCC1 |  | 43.3 µM (active)
15 | CC/C=C\CCOC(=O)c1ccccc1 | -0.512% | 
16 | O=C(O)/C=C/c1cnc[nH]1 | 8.81% | 
17 | Cc1ccc(C(=O)C(C)CN2CCCCC2)cc1 (stereo not given) | 1.01% [at 42.5 µM] | 
18 | CCc1cccc(CC)c1NC(=O)CN(CC(=O)O)CC(=O)O | 0.58% [at 42.5 µM] | 
19 | Nc1ccc(S(=O)(=O)Nc2nccs2)cc1 |  | inactive
20 | O=C(c1ccco1)N1CCNCC1 | 8.59% [at 42.5 µM] | 

Row | SMILES | viability change, negative = cytotoxic | Potency
21 | CC=C(Cl)Cl | 4.8% | 
22 | CCCCCCCC1CCCC1=O (stereo not given) | 0.877% | 
23 | COC(C(=O)O)c1ccccc1 (stereo not given) | 1.47% | 
24 | COc1ccc(OC)c(NC(=O)CC(C)=O)c1 | 4.24% | 
25 | C/C=C1\C(=O)C[C@H]2[C@@H]3CCC4=CC(=O)CC[C@]4(C)[C@H]3CC[C@]12C | -1.01% [at 42.5 µM] | 
26 | COCC(C)O (stereo not given) |  | inactive
27 | CO[Si](CCCS)(OC)OC | 4.73% | 
28 | C=C[Si](C)(C)O[Si](C)(C)C=C | 10.8% | 
29 | N[C@@H](Cc1ccc(O)cc1)C(=O)O | -0.963% [at 8.39 µM] | 
30 | Cc1ccc(N=Nc2c(O)ccc3ccccc23)c(C)c1 | 1.74% [at 42.5 µM] | 
31 | O=C(/C=C/c1ccccc1)OC/C=C/c1ccccc1 | -2.52% | 
32 | CCC(CC)(CC(=O)Nc1cccc(/C=C/c2nc(C3CCC3)cs2)c1)C(=O)O | -5.07% [at 42.5 µM] | 
33 | CC(COc1ccc(C(C)(C)C)cc1)OS(=O)OCCCl (stereo not given) | 2.62% | 
34 | O=C1NC(=O)c2cccc3cccc1c23 | 0.917% | 
35 | Cn1c(N)nc2nc[nH]c2c1=O | 11.2% | 
36 | COc1cccc2c1C(=O)c1c(O)c3c(c(O)c1C2=O)C[C@@](O)(C(C)=O)C[C@@H]3O[C@H]1C[C@H](N)[C@H](O)[C@H](C)O1 | 15.8% [at 42.5 µM] | 
37 | N=C(N=C(N)N)N1CCOCC1 | -0.378% [at 42.5 µM] | 
38 | C/C=C/C=C/C=O | 7.74% | 
39 | Nc1ccc([N+](=O)[O-])cc1O | 16.8% | 
40 | CCCCCC1CCC(=O)O1 (stereo not given) | -3.2% | 
